CYP2C9 inh: blockers of cytochrome P450 2C9 activity – biochemical, luminescence, ADME assay, primary screen; P11712; 96,000 compounds, 20% hits; AID 777, 2007; CYP2C9 Supersomes, luciferin-H conversion; inhibition, % at 5 µM;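 active = blocking of liver enzyme CYP2C9 beyond about 50% at 5 µM, limit read from the data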
CYP2C19 inh: blockers of cytochrome P450 2C19 activity – biochemical, luminescence, ADME assay, primary screen | CYP2C19 Supersomes, luciferin-H EGE luminescence, 30 min | inhibition, % at 5 µM | 96,000 compounds, 21% hits;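 active = CYP2C19 inhibition above a set limit at 5 µM in the primary screen, cut at about 50% in these data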
Target sequence (P33261 whole entry, looked up): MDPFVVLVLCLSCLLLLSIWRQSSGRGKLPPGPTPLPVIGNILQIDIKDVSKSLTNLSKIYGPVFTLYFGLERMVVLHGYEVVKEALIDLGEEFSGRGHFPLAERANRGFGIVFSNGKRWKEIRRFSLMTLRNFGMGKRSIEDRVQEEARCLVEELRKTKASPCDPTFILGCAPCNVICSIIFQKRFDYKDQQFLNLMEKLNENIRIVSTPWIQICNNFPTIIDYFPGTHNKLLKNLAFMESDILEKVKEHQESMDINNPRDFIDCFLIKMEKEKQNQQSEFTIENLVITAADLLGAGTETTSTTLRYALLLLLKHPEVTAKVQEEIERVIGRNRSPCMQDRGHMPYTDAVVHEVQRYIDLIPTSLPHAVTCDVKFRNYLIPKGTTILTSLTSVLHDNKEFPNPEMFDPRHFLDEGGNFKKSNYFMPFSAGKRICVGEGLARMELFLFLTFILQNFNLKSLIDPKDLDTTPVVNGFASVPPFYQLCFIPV
Cav3 T inh: Cav3.2 calcium influx blockers – cell-based, Fluo-4 calcium fluorescence, FDSS, MLSMR library, primary screen; 100,000 compounds, 4% hits; B-score at 10 µM; Cav3.2-expressing cells; stronger effect = lower value; Voltage-dependent T-type calcium channel subunit alpha-1H (Homo sapiens), O95180;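 active = single-dose well whose peak fluorescence ratio is a statistical outlier from its plate by either plate-standardised score or position-corrected B-score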
CYP2C19 act: human CYP2C19 activators, primary screen, biochemical, luminescence | recombinant CYP2C19, luciferin-H EGE luminescence; stronger effect = higher value; 0 = fully inhibited enzyme, 1 = untreated enzyme | Cytochrome P450 2C19 (Homo sapiens), P33261 | activation factor at 5 µM | 96,000 tested, under 10 active;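 active = activation factor of at least 2 at 5 µM in the primary screen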
CYP2C9 act: human CYP2C9 activators, primary screen, biochemical, luminescence; recombinant CYP2C9, luciferin-H conversion; stronger effect = higher value; factor 1 = untreated enzyme, 0 = blocked; activation factor at 5 µM; 96,000 compounds, 1.4% hits; AID 1024, 2008;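 active = activation factor of 2 or more for CYP2C9 at a 5 µM dose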
Large screens that a line does not name were inactive. Compounds with a hit are over-represented: about 27% of the library has one in this group of screens.

CCN(CC)CC(=O)Nc1ccc(C)cc1Br	CYP2C9 inh 62
Nc1c(C(=O)NCc2ccco2)c2nc3ccccc3nc2n1CCc1ccc(F)cc1	CYP2C9 inh 58.0 (no result: Cav3 T inh)
N#Cc1nc(-c2ccc(OCc3ccccc3)cc2)oc1NCc1cccnc1	none
CCOc1ccccc1C(=O)NC(C(=O)OCC(=O)Nc1nnc(-c2ccccc2)o1)C(C)C (stereo unspecified)	none
CC1=C(C(=O)OCc2ccccc2)C(c2ccccc2OS(=O)(=O)c2ccc(C)cc2)NC(=O)N1CCCC(=O)O (stereo unspecified)	none (no result: CYP2C9 inh, CYP2C19 inh, CYP2C19 act, CYP2C9 act)
CSc1nc(Oc2ccc(F)cc2)c2ccccc2n1	none
O=C(Nc1ccc(S(=O)(=O)Nc2nccs2)cc1)C1CCCCC1	none
O=C(OC(C(=O)NC1CCCC1)c1ccncc1)C1=Cc2ccccc2OC1 (stereo unspecified)	CYP2C9 inh 74, CYP2C19 inh 89
COc1ccc(-c2cc(CCCC(=O)NCc3ccccn3)no2)cc1	CYP2C9 inh 67, CYP2C19 inh 56
COc1cccc(C(=O)CN2C(=O)C(C)(C)Oc3ccc(C(=O)N4CCCCCC4)cc32)c1	CYP2C9 inh 66.9
Cc1nc(-c2ccccc2)cs1	none
CSc1nc(SCC(N)=O)c2c3c(sc2n1)CN(C)CC3	Cav3 T inh 4.12
Cc1ccc(O)c(N=CC2=C(O)c3ccccc3C2=O)c1	CYP2C9 inh 79
CCCS(=O)(=O)N1CCN(c2ccccn2)CC1	CYP2C19 inh 69
O=C(NCc1ccc(OC(F)(F)F)cc1)C1CC(c2ccccc2[N+](=O)[O-])=NO1 (stereo unspecified)	CYP2C9 act 3.1
C/C(=N/NC(=O)c1ccco1)c1cccc(NC(=O)c2ccc(C)o2)c1	none
CCCCN(CCCC)C(=O)/C=C/c1cccc([N+](=O)[O-])c1	CYP2C9 inh 60, CYP2C19 inh 72, Cav3 T inh -6
Cc1cc(C)cc(C(=O)N2CCCCCC2)c1	none
NC(=S)N/N=C/c1ccccc1OCc1cccc(Cl)c1	none
CC1(C)CC(=O)C2=C(C1)NC(=O)CC2c1ccc(N(CCC#N)CCC#N)cc1 (stereo unspecified)	none
O=S(=O)(NCCc1ccccc1)c1cccc2nsnc12	CYP2C9 inh 59.4, CYP2C19 inh 99.4
CCOC(=O)c1c(C)oc2c1c(C(c1cccnc1)N1CCN(C)CC1)c(O)c1ccccc12 (stereo unspecified)	CYP2C19 inh 63 (no result: Cav3 T inh)
O=C(CSCc1c(Cl)cccc1Cl)Nc1ccccc1C(=O)N1CCOCC1	CYP2C9 inh 92
N#Cc1ccccc1Cn1c(=O)n(-c2ccc(CC(=O)NCc3ccco3)cc2)c(=O)c2sccc21	none
COCCCNc1c2c3c(cccc3[nH]c1=O)C(=O)c1ccccc1-2	CYP2C9 inh 61, Cav3 T inh -12
CCC(CC)c1nnc(NC(=O)c2cccc(S(=O)(=O)N3CCc4ccccc43)c2)s1	CYP2C9 inh 75.5
Cc1ccc(C)c(C(=O)CCC(=O)Nc2cccnc2)c1	none
Cc1c(Cl)cccc1-n1nnnc1-c1cccs1	CYP2C19 inh 96
COc1ccc(-c2nnc(CSc3ncnc4sc5c(c34)CCC5)o2)cc1OC	CYP2C9 inh 53 (no result: Cav3 T inh)
COC(=O)C(NC(C)=O)(Nc1nc(C)cs1)C(F)(F)F (stereo unspecified)	none
Cc1cc(C(F)(F)F)n2nc(-c3cnn(C)c3C(F)(F)F)cc2n1	none
CC(Oc1ccc(Cl)cc1Cl)C(=O)NC1CCSC1=O (stereo unspecified)	CYP2C19 inh 93
N#CC1(Cc2ccc(Cl)cc2)c2ccccc2C=CN1C(=O)c1ccccc1 (stereo unspecified)	CYP2C9 inh 92.9, CYP2C19 inh 96.5, Cav3 T inh -3.15
CCCN1C(=O)c2ccccc2NC1c1ccc(OC)cc1O (stereo unspecified)	CYP2C19 inh 81
CC(C)(C)c1[nH]nc2c1C(c1ccncc1)C(C#N)=C(N)O2 (stereo unspecified)	CYP2C9 inh 72, CYP2C19 inh 60
O=C(O)c1ccccc1-c1ccccc1C(=O)NCc1ccco1	none (no result: Cav3 T inh)
Cn1ccnc1SCC(=O)Nc1ccccc1	none (no result: CYP2C9 inh, CYP2C19 inh, CYP2C19 act, CYP2C9 act)
COc1cccc(NC(=O)c2ccccc2-c2nc(-c3ccc(Cl)cc3)no2)c1	CYP2C9 inh 83, CYP2C19 inh 69
Cc1ccc(C(=O)O)cc1S(=O)(=O)N1CCCC1	none
Cc1ccc(N2CCCCn3c2nc2c3c(=O)[nH]c(=O)n2C)cc1	none
COc1ccc(-n2c(Cc3cccn3C)nnc2SCC(=O)Nc2cccc(NC(C)=O)c2)cc1	none
COc1ccc(CCNc2cc(=O)[nH]c(N)n2)cc1	none
COc1cc(NC(=O)c2ccc(COCC(F)(F)F)cc2)cc(OC)c1OC	none
CCOC(=O)c1c(NC(=O)CSc2nnc(-c3ccc(C)cc3)o2)sc(C(C)=O)c1C	none
CCOC(=O)c1[nH]c2cc3c(cc2c1NC(=O)CN1CCC(C)CC1)OCO3	CYP2C9 inh 68, CYP2C19 inh 61 (no result: Cav3 T inh)
COc1ccccc1C(=O)Nc1ccccc1N1CCOCC1	none
Cc1ccc(O)c(-c2cc(-c3ccccc3C)[nH]n2)c1	CYP2C9 inh 98, CYP2C19 inh 82
Cc1nc(SCC(N)=O)[nH]c(=O)c1CCC(C)C	none
Cc1ccc(N2C(=O)N(CC(=O)NCc3ccc(Cl)cc3)C(=O)C2C)cc1 (stereo unspecified)	CYP2C19 inh 74, Cav3 T inh -5.2
CCO[C@@H]1OC(C(N)=O)=C[C@H](c2coc3ccccc3c2=O)[C@H]1CCCO	none (no result: CYP2C9 inh, CYP2C19 inh, CYP2C19 act, CYP2C9 act)
COC(=O)CSc1ncccc1-c1nc2ccccc2[nH]1	CYP2C19 inh 59
c1ccc2nc(-c3nc4ccccc4o3)ccc2c1	CYP2C19 inh 71
Clc1ccc(-c2nnc3cccc(Cl)n23)c(Cl)c1	none (no result: Cav3 T inh)
Cc1ccc(NS(=O)(=O)c2ccc(C)c(C(=O)N3CCN(C)CC3)c2)cc1	none
Cc1ccc(NC(=O)C2COc3ccccc3O2)nc1 (stereo unspecified)	CYP2C19 inh 89.8
CCCc1nc2c(C)ccc(C)c2c(N)c1CC	none
CCOc1ccc(OCC)c(NC(=O)CN(c2ccc(C)cc2)S(=O)(=O)c2c(C)noc2C)c1	CYP2C9 inh 92
CCn1c(SCC(=O)Nc2ccccc2N2CCOCC2)nnc1-c1ccccc1O	none
Cc1ccccc1CSCC(=O)c1c(N)n(C)c(=O)n(C)c1=O	CYP2C9 inh 58, CYP2C19 inh 99
COc1ccc(NC(=O)c2ccco2)cc1NC(=O)c1cccc(OC(C)C)c1	CYP2C19 inh 64, Cav3 T inh -5.6
O=S(=O)(NCc1ccc(F)cc1)c1cccc(S(=O)(=O)N2CCOCC2)c1	none
COc1cccc(C(=O)Nc2ccc(Cl)c(C(F)(F)F)c2)c1	CYP2C9 inh 62, Cav3 T inh -5.1
Cc1ccc2nc(NC(=O)CN(C)S(=O)(=O)c3cccc4nsnc34)sc2c1	none
CCC(=O)NC1=C(NC(C)c2ccccc2)C(=O)c2ccccc2C1=O (stereo unspecified)	CYP2C9 inh 52
CCOC(=O)N1CCC(N2Cc3cccc(C(=O)O)c3C2=O)CC1	none

Source: PubChem BioAssay (several laboratories)
